Results taken from PubChem BioAssay (NCI).
The panel holds about 83,000 compounds, 20% with a hit somewhere; the sample as a whole holds those more often.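 Plates (96-well) were seeded with cells, treated with compound at one concentration, and incubated for 48 hours before percent growth was determined.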 Active and inactive are the calls of the source. Rule for the calls: active = growth percent below 10; inactive = the rest.

What was measured:
Test in all cases: NCI-60 one-dose screen, 48 h (100 = growth as untreated, 0 = no growth, -100 = all killed)
Conditions in all cases: 10 µM unless noted
SK-MEL-2 melanoma = test system: SK-MEL-2 melanoma
EKVX NSCLC = test system: EKVX NSCLC
SN12C renal = test system: SN12C renal
UO-31 renal = test system: UO-31 renal
TK-10 renal = test system: TK-10 renal
CAKI-1 renal = test system: CAKI-1 renal
A498 renal = test system: A498 renal
CCRF-CEM leukemia = test system: CCRF-CEM leukemia
MOLT-4 leukemia = test system: MOLT-4 leukemia
ACHN renal = test system: ACHN renal

Measured: growth

O=c1ccc2ccccc2o1
inactive: SK-MEL-2 melanoma 101% | EKVX NSCLC 109% | SN12C renal 109% | UO-31 renal 89.9% | TK-10 renal 98.3% | CAKI-1 renal 89.7% | A498 renal 96.4% | CCRF-CEM leukemia 87.4%

Cc1nn(CC(=O)O)c2c1C(=O)CC(C)(C)C2
inactive: SK-MEL-2 melanoma 113% | EKVX NSCLC 105% | SN12C renal 101% | UO-31 renal 74% | TK-10 renal 89.9% | CAKI-1 renal 97.4% | A498 renal 97.8% | CCRF-CEM leukemia 99.6% | MOLT-4 leukemia 81.1%

c1ccc(-c2n(Cc3ccc4ccccc4n3)c3ccccc3[n+]2Cc2ccc3ccccc3n2)cc1
active: SK-MEL-2 melanoma -20.7% | SN12C renal 2.63% | CAKI-1 renal -17.6% | A498 renal -16.4% | MOLT-4 leukemia -16.9%
inactive: EKVX NSCLC 13.5% | UO-31 renal 27.8% | ACHN renal 34.2% | CCRF-CEM leukemia 12.5%

COc1cc(Cn2cc(F)c(=O)[nH]c2=O)cc(OC)c1
inactive: SK-MEL-2 melanoma 114% [50 µM] | EKVX NSCLC 98.6% [50 µM] | SN12C renal 98.9% [50 µM] | UO-31 renal 75.3% [50 µM] | ACHN renal 101% [50 µM] | CAKI-1 renal 92.9% [50 µM] | A498 renal 98.2% [50 µM] | CCRF-CEM leukemia 103% [50 µM] | MOLT-4 leukemia 103% [50 µM]

O=c1c2c(=NCCN3CCCC3)cc3c(=O)n(CCCN4CCOCC4)c(=O)c4c(-c5ccc(CN6CCCC6)cc5)cc(c(O)n1CCCN1CCOCC1)c2c4-3
active: SK-MEL-2 melanoma -40.8% | EKVX NSCLC -37% | SN12C renal -25.5% | UO-31 renal -6.74% | ACHN renal -4.38% | CAKI-1 renal 0.0079% | A498 renal -85% | CCRF-CEM leukemia -4.42% | MOLT-4 leukemia 0.115%

c1ccc2cc(-c3n(Cc4ccc5ccccc5n4)c4ccccc4[n+]3Cc3ccc4ccccc4n3)ccc2c1
active: SK-MEL-2 melanoma -42.9% | EKVX NSCLC 4.21% | SN12C renal 0.451% | UO-31 renal -14.3% | ACHN renal 7.63% | CAKI-1 renal -47.6% | A498 renal -22.3% | CCRF-CEM leukemia 8.55% | MOLT-4 leukemia -32.8%

OB(O)c1ccccc1
inactive: SK-MEL-2 melanoma 107% | EKVX NSCLC 108% | SN12C renal 112% | UO-31 renal 91.3% | TK-10 renal 105% | CAKI-1 renal 96.5% | A498 renal 106% | CCRF-CEM leukemia 100% | MOLT-4 leukemia 96.9%

COc1cc(-c2nc(SC(C)C)nc(Nc3ccccc3C)c2C#N)cc(OC)c1OC
inactive: SK-MEL-2 melanoma 103% | EKVX NSCLC 102% | SN12C renal 104% | UO-31 renal 86.3% | ACHN renal 101% | CAKI-1 renal 94.1% | A498 renal 88.4% | CCRF-CEM leukemia 103% | MOLT-4 leukemia 110%

O=C(O)c1ccccc1Oc1cc(-c2ccco2)nc(OCCBr)n1
inactive: SK-MEL-2 melanoma 111% | EKVX NSCLC 94.5% | SN12C renal 94.7% | UO-31 renal 86.6% | TK-10 renal 103% | A498 renal 99.3% | CCRF-CEM leukemia 87.1% | MOLT-4 leukemia 98.5%

O=C1C=CC(=O)N1CCCCCCCCCCN1C(=O)C=CC1=O
inactive: SK-MEL-2 melanoma 96% | EKVX NSCLC 97.8% | SN12C renal 94.8% | UO-31 renal 48.2% | TK-10 renal 106% | CAKI-1 renal 15.2% | A498 renal 147% | CCRF-CEM leukemia 16.5% | MOLT-4 leukemia 18.3%

O=C(N/N=C/c1ccc(OC(F)F)c(OC2CCCC2)c1)c1cnn2c1NC(c1ccccc1)C2 (stereo not given)
inactive: SK-MEL-2 melanoma 90.7% | EKVX NSCLC 91.5% | SN12C renal 87.1% | UO-31 renal 65.1% | TK-10 renal 91.9% | ACHN renal 82.3% | CCRF-CEM leukemia 78.7% | MOLT-4 leukemia 54.7%

CCCCC1COc2cccc3c(SCC(=O)N(C)c4cccc5ccccc45)cc[n+]1c23 (stereo not given)
inactive: SK-MEL-2 melanoma 102% | EKVX NSCLC 109% | SN12C renal 98.7% | UO-31 renal 94.1% | TK-10 renal 96.2% | ACHN renal 104% | CCRF-CEM leukemia 99.8% | MOLT-4 leukemia 102%

O=c1[nH]c(=O)n(Cc2ccc(F)cc2)cc1F
inactive: SK-MEL-2 melanoma 111% [50 µM] | EKVX NSCLC 105% [50 µM] | SN12C renal 99.8% [50 µM] | UO-31 renal 89.4% [50 µM] | ACHN renal 105% [50 µM] | CAKI-1 renal 95.3% [50 µM] | A498 renal 92.1% [50 µM] | CCRF-CEM leukemia 104% [50 µM] | MOLT-4 leukemia 96% [50 µM]

O=C1c2c(c3c4cc(Br)ccc4[nH]c3c3ccc4ccccc4c23)C(=O)N1O
inactive: SK-MEL-2 melanoma 106% | EKVX NSCLC 87.3% | SN12C renal 92.2% | UO-31 renal 101% | TK-10 renal 117% | ACHN renal 73.3% | CCRF-CEM leukemia 54.1% | MOLT-4 leukemia 68.5%

O=C1c2ccccc2C(=O)c2c(Nc3ccc(CCO)cc3)ccc(O)c21
active: CAKI-1 renal -4.04%
inactive: SK-MEL-2 melanoma 103% | EKVX NSCLC 45% | SN12C renal 85.5% | UO-31 renal 47.4% | TK-10 renal 100% | A498 renal 51.5% | CCRF-CEM leukemia 39.8% | MOLT-4 leukemia 35.9%

COc1ccc(-c2c(-c3cc4c(c(OC)c3OC)OCO4)noc2N)cc1
inactive: SK-MEL-2 melanoma 63% | EKVX NSCLC 40.5% | SN12C renal 44.4% | UO-31 renal 57.4% | TK-10 renal 66.3% | CAKI-1 renal 37.6% | A498 renal 35.8% | CCRF-CEM leukemia 11.7% | MOLT-4 leukemia 36.6%

Clc1ccc(Nc2nc(Nc3ccccc3)nc(Nc3ccc(-c4cc(-c5ccc(Cl)cc5)on4)cc3)n2)cc1
inactive: SK-MEL-2 melanoma 64.2% | EKVX NSCLC 69.5% | SN12C renal 64% | UO-31 renal 41.7% | TK-10 renal 52.8% | CAKI-1 renal 48.2% | A498 renal 43.9% | CCRF-CEM leukemia 70.5% | MOLT-4 leukemia 52.2%

CCCCCCCC/C=C\CCCCCCCCOc1cccc(CC(=O)NCC[N+]2(C)CCCC2)c1
inactive: SK-MEL-2 melanoma 107% | EKVX NSCLC 89.4% | SN12C renal 53% | UO-31 renal 94.1% | TK-10 renal 84.7% | CAKI-1 renal 78.1% | CCRF-CEM leukemia 51.6% | MOLT-4 leukemia 80.3%

COc1cccc2c(=O)c3c(sc12)c(NCCN(C)C)nc1ccccc13
active: A498 renal -15.7% | MOLT-4 leukemia -14.6%
inactive: SK-MEL-2 melanoma 49.1% | EKVX NSCLC 26.2% | SN12C renal 34.9% | UO-31 renal 12.2% | TK-10 renal 47.2% | CAKI-1 renal 26.2% | CCRF-CEM leukemia 20.9%

COC(=O)c1c2c(c(C)[n+]([O-])c1C)C(=O)C=C(NCc1ccc(Cl)cc1)C2=O
inactive: TK-10 renal 21.7%
active: SK-MEL-2 melanoma -30.9% | EKVX NSCLC -50% | SN12C renal -84.9% | UO-31 renal -9.07% | ACHN renal -19.1% | CCRF-CEM leukemia -6.94% | MOLT-4 leukemia -32.2%

Cc1ccccc1-n1nnc(C(=O)Nc2ccc(-c3ccccc3)cn2)c1C
active: MOLT-4 leukemia 8.31% [50 µM]
inactive: SK-MEL-2 melanoma 42% [50 µM] | EKVX NSCLC 34.8% [50 µM] | SN12C renal 64.4% [50 µM] | UO-31 renal 38.8% [50 µM] | ACHN renal 46% [50 µM] | CAKI-1 renal 31.1% [50 µM] | A498 renal 61.2% [50 µM] | CCRF-CEM leukemia 51.8% [50 µM]

O=c1oc2ccccc2cc1-c1csc(N=Nc2c(O)[nH]c3ccc(Cl)cc23)n1
inactive: SK-MEL-2 melanoma 107% | EKVX NSCLC 103% | SN12C renal 100% | UO-31 renal 98.2% | TK-10 renal 106% | ACHN renal 101% | CCRF-CEM leukemia 94.2% | MOLT-4 leukemia 105%

CN(C)C(=S)SCN1C(=O)c2ccc([N+](=O)[O-])cc2S1(=O)=O
inactive: SK-MEL-2 melanoma 112% | EKVX NSCLC 93.7% | SN12C renal 93.1% | UO-31 renal 83.1% | TK-10 renal 108% | CAKI-1 renal 96% | A498 renal 92.6% | CCRF-CEM leukemia 50.6% | MOLT-4 leukemia 91.6%

COc1cc(/C=C2\C(=O)Nc3ccccc32)cc(OC)c1O
active: MOLT-4 leukemia 0.624%
inactive: SK-MEL-2 melanoma 50.4% | EKVX NSCLC 110% | SN12C renal 77% | UO-31 renal 60% | TK-10 renal 88.5% | CAKI-1 renal 37.7% | A498 renal 52.5% | CCRF-CEM leukemia 26.7%

CCOC(=O)n1cc(C2=C(c3cn(C)c4ccccc34)COC2=O)c2ccccc21
active: A498 renal -14.3%
inactive: SK-MEL-2 melanoma 57.8% | EKVX NSCLC 45.2% | SN12C renal 23.9% | UO-31 renal 34.8% | ACHN renal 26.6% | CAKI-1 renal 13.2% | CCRF-CEM leukemia 16.8% | MOLT-4 leukemia 18.3%

Cc1nc(NC(=O)COc2cccc(/C=C3\COc4ccccc4C3=O)c2)sc1C
active: SK-MEL-2 melanoma -77% | EKVX NSCLC -23.3% | SN12C renal -46.1% | UO-31 renal -80.1% | TK-10 renal -74.1% | CAKI-1 renal -94.3% | CCRF-CEM leukemia -74.7% | MOLT-4 leukemia -36.8%
inactive: A498 renal 87.2%

CCCCCCCC/C=C\CCCCCCCCOc1cccc(CC(=O)NCC[N+]2(C)CCOCC2)c1
inactive: SK-MEL-2 melanoma 104% | EKVX NSCLC 94.6% | SN12C renal 81.5% | UO-31 renal 82.1% | TK-10 renal 75.1% | CAKI-1 renal 70.1% | MOLT-4 leukemia 72.1%

COc1ccc(-c2nn(-c3ccc(NC(=O)c4ccc(Cl)c(Cl)c4)cc3)cc2-c2ccncc2)cc1Cl
inactive: SK-MEL-2 melanoma 43.5% | EKVX NSCLC 56.4% | SN12C renal 80.5% | ACHN renal 52.6% | CCRF-CEM leukemia 37.4% | MOLT-4 leukemia 13.8%
active: UO-31 renal 2.82% | CAKI-1 renal -13.7% | A498 renal -0.135%

COc1cc2cc(Oc3ccc(NC(=O)Nc4ccc(Cl)c(C(F)(F)F)c4)cc3)c(C)nc2cc1OCCN1CCCCC1
inactive: SK-MEL-2 melanoma 95.3% | EKVX NSCLC 15.8% | CAKI-1 renal 15.4% | A498 renal 64.2%
active: SN12C renal -84.7% | UO-31 renal -90.1% | ACHN renal -100% | MOLT-4 leukemia -37.2%
